Results reported in PubChem BioAssay (Tox21).
Values without a mark were called inactive. Results filed as inconclusive are left out. A call without a number means that no potency is given here. Active and inactive are the calls of the source. Unless noted, the call rests on the fitted dose curve; in most records, active means well fitted curve in the direction sought with a large enough effect in the repeat runs; inconclusive means weak or mixed curves; inactive means no such curve, though single readings can be large; an effect the other way counts as inactive or inconclusive.

Key:
[1] = qHTS assay to identify small molecule agonists of the sonic hedgehog signaling (Shh) pathway (AID 1259368; calls by dose curve;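 further: NIH/3T3-derived 3T3Gli1-Luc cells carrying a stable Gli1-driven firefly luciferase reporter; series mostly up to about 92 µM; nearly all actives have a fitted effect of over 15% in size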)
Summary of the method: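 Luminescence was read after 30 min at room temperature with luciferase reagent. Before that, 3T3Gli1-Luc cells (NIH/3T3 clone, stable Gli1-Luc reporter; 2,000/well) were exposed to compounds for 24 hr at 37C, 5% CO2, compounds being added 4 hr post-plating.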

[2] = qHTS assay to identify small molecule agonists of the androgen receptor (AR) signaling pathway in the presence of an antagonist - cell viability counter screen (AID 1259379);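 further: MDA-kb2 human breast cancer cells carrying an MMTV luciferase reporter; series mostly up to about 92 µM; nearly all actives have a fitted effect of over 25% in size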
Summary of the method: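 Cytotoxicity counter-screen run in the same wells as the nilutamide-challenged (3.0 µM final) AR agonist assay in MDA-kb2 cells. Compounds tested at 15 concentrations for 16 h, 37 °C without CO2; CellTiter-Fluor fluorescence read.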

[3] = qHTS assay to identify small molecule agonists of the estrogen receptor beta (ER-beta) signaling pathway - cell viability counter screen (AID 1259380); further: nearly all actives have a fitted effect of over 30% in size
Summary of the method: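 Cell viability counter screen: CellTiter-Glo luminescence (30 min, room temperature) measured in the same wells as the beta-lactamase readout, after 16 hr compound exposure at 37C of ER-beta-bla HEK293T cells in 2% charcoal-stripped FBS medium.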

[4] = qHTS assay to identify small molecule antagonists of the estrogen receptor beta (ER-beta) signaling pathway - cell viability counter screen (AID 1259382);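 further: HEK293T cells carrying ER-beta-UAS-bla reporter stimulated with estradiol; series mostly up to about 92 µM; nearly all actives have a fitted effect of over 55% in size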
Summary of the method: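 Cytotoxicity was measured in the same wells by CellTiter-Glo luminescence after 30 min at room temperature. Cells were ER-beta-bla HEK293T in charcoal-stripped serum, given compound together with 1 nM E2 and incubated 16 h at 37C.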

[5] = molecular target: Estrogen receptor (Homo sapiens) (UniProt P03372); test: qHTS assay to identify small molecule agonists of the estrogen receptor alpha (ER-alpha) signaling pathway in the presence of an antagonist (AID 1259383; calls by dose curve; further: top concentration of the series differs between compounds; nearly all actives have a fitted effect of over 15% in size)
Chain of Estrogen receptor (Homo sapiens) (P03372 whole entry, looked up): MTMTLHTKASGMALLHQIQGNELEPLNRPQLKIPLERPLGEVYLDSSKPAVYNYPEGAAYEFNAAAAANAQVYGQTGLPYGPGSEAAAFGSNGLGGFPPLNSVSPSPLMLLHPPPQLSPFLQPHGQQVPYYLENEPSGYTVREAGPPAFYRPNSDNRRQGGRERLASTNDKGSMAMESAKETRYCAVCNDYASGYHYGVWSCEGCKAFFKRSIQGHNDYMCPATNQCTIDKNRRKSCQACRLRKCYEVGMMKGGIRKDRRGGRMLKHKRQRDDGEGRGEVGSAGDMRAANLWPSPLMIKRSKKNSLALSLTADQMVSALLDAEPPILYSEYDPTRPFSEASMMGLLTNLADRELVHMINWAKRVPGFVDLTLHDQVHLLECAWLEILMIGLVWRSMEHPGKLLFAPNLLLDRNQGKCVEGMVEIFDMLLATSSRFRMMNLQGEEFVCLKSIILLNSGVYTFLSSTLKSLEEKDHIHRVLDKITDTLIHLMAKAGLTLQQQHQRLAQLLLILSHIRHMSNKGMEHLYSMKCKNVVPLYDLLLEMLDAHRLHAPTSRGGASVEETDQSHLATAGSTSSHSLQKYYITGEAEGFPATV
Summary of the method: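 Agonist-mode confirmation run in the presence of 10.0nM (final) ICI-182,780 antagonist. The reporter was ERE-driven luciferase in VM7Luc4E2 cells, grown in charcoal-stripped serum. Cells were exposed to 15-concentration compound series for 22hr, then ONE-Glo luminescence was read.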

[6] = qHTS assay to identify small molecule agonists or antagonists of the thyroid stimulating hormone receptor (TSHR) signaling pathway - wild type cell line counter screen (AID 1259384; calls by dose curve)
Summary of the method: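 Counter screen in untransfected Hek293: compounds (15-point titration, triplicate) plus phosphodiesterase inhibitor Ro20-1724 added after 18 h plating; 30 min RT. Intracellular cAMP via competitive d2/cryptate immunoassay, 1 h incubation.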

[7] = molecular target: Thyrotropin receptor (Homo sapiens) (UniProt P16473); test: qHTS assay to identify small molecule antagonists of the thyroid stimulating hormone receptor (TSHR) signaling pathway (AID 1259385; calls by dose curve; further: nearly all actives have a fitted effect of over 20% in size; further: potency means the concentration at half of the fitted maximal effect)
Chain of Thyrotropin receptor (Homo sapiens) (P16473 whole entry, looked up): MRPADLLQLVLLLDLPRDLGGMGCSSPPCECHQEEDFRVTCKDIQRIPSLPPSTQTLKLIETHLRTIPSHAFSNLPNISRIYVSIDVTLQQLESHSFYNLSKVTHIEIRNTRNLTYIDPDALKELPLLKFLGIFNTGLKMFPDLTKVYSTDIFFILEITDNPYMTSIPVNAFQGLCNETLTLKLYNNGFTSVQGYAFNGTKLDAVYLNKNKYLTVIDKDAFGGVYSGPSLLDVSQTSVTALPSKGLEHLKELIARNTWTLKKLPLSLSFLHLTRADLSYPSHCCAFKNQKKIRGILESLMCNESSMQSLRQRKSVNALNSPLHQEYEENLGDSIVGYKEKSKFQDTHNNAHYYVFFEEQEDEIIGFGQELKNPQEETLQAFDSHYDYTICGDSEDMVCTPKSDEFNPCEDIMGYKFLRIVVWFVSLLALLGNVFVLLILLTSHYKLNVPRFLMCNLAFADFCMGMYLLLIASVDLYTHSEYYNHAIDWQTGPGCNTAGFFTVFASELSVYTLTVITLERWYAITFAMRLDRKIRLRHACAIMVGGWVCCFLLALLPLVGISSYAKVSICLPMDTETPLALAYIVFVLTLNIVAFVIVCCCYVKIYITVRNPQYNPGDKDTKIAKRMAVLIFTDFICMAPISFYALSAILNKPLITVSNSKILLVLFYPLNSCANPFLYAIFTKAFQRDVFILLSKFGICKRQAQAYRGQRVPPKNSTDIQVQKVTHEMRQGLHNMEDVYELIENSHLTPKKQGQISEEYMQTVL
Summary of the method: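 Antagonist mode: compound-treated TSHR-expressing HEK293 cells were stimulated with 1.5 ng/mL TSH (final) in presence of Ro20-1724 for 30 min at RT. HTRF cAMP detection after 1 h; each compound tested at 15 concentrations, triplicate.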

[8] = qHTS assay to identify small molecule agonists of the estrogen receptor alpha (ER-alpha) signaling pathway in the presence of an antagonist - cell viability counter screen (AID 1259386); further: series mostly up to about 92 µM; nearly all actives have a fitted effect of over 30% in size
Summary of the method: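 Compounds tested at 15 concentrations for 22 h at 37C alongside 10.0nM (final) ICI-182,780 antagonist, in VM7Luc4E2 cells grown in phenol red-free, charcoal-stripped medium. Viability read by CellTiter-Fluor fluorescence after 1 h reagent incubation.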

[9] = molecular target: Progesterone receptor (Homo sapiens) (UniProt P06401); test: qHTS assay to identify small molecule agonists of the progesterone receptor (PR) signaling pathway (AID 1346784; calls by dose curve; further: nearly all actives have a fitted effect of over 30% in size)
Chain of Progesterone receptor (Homo sapiens) (P06401 whole entry, looked up): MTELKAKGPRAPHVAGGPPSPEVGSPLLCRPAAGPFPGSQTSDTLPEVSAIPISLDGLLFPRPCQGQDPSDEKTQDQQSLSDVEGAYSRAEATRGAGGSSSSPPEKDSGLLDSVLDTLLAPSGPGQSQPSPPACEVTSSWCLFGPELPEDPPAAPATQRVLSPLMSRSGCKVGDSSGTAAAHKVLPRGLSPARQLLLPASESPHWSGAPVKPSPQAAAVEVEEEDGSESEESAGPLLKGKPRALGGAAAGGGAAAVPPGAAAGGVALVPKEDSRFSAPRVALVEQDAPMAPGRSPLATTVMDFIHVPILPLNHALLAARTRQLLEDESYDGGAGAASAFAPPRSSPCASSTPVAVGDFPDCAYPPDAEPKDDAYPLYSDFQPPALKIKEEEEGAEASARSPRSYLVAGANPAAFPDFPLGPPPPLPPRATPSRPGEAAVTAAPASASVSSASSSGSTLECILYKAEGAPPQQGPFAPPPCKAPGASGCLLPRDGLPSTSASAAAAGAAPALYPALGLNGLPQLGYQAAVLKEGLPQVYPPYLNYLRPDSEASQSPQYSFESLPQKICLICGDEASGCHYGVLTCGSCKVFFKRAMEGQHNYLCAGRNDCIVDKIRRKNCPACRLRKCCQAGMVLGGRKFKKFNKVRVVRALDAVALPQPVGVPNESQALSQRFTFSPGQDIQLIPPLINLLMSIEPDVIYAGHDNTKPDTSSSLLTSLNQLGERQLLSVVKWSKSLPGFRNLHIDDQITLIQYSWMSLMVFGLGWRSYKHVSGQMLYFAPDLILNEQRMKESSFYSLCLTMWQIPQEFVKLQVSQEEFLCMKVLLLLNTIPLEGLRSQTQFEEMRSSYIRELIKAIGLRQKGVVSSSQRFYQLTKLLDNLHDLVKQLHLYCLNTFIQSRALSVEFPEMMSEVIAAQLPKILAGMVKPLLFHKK
Summary of the method: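 Cells (PR-UAS-bla HEK 293T, GripTite) were plated in assay medium containing 2% charcoal-stripped FBS and incubated 6 hr. Test compounds in DMSO were added for 16 hr at 37C. FRET substrate was then loaded for 2 hr at room temperature before fluorescence reading.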

[10] = molecular target: Progesterone receptor (Homo sapiens) (UniProt P06401); test: qHTS assay to identify small molecule antagonists of the progesterone receptor (PR) signaling pathway (AID 1346795; active means well fitted inhibition curve with a large enough effect in the signal ratio in the repeat runs, not every such curve was filed as active; the % refers to the signal ratio; further: potency means the concentration at half of the fitted maximal effect)
Summary of the method: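 Antagonist mode: compounds tested against 1 nM (final) promegestone stimulation in HEK293T cells expressing PR-UAS-bla reporter, 16 hr at 37C, 5% CO2; beta-lactamase activity detected via B/G FRET substrate after 2 hr at room temperature.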

[11] = qHTS assay to identify small molecule antagonists of the progesterone receptor (PR) signaling pathway - cell viability counter screen (AID 1346798); further: nearly all actives have a fitted effect of over 50% in size; further: potency means the concentration at half of the fitted maximal effect
Summary of the method: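 Counter screen for cytotoxicity: viability of PR-UAS-bla HEK293T cells was measured with CellTiter-Glo luminescence following 16 hr compound exposure in the presence of R5020.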

[12] = qHTS assay to identify small molecule agonists of the progesterone receptor (PR) signaling pathway - cell viability counter screen (AID 1346799; calls by dose curve; further: nearly all actives have a fitted effect of over 45% in size)
Summary of the method: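 Cells (PR-UAS-bla HEK293T) are plated at 3,000/well in 2% charcoal-stripped FBS medium, rested 6 hr, dosed and incubated 16 hr at 37C. CellTiter-Glo is then added and luminescence measured after 30 min at room temperature.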

[13] = qHTS assay to identify small molecule antagonists of the TGF-beta/Smad signaling pathway - cell viability counter screen (AID 1346824); further: nearly all actives have a fitted effect of over 50% in size
Summary of the method: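 Cytotoxicity counter-screen run in the same wells as the beta-lactamase Smad reporter read: CellTiter-Glo luminescence after 30 min at room temperature. HEK 293T SBE-bla cells had 5 hr compound exposure at 37 C with TGF-beta1 (0.25 ng/mL stock).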

[14] = qHTS assay to identify small molecule agonists of the TGF-beta/Smad signaling pathway - cell viability counter screen (AID 1346829); further: top concentration of the series differs between compounds; nearly all actives have a fitted effect of over 45% in size
Summary of the method: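 Luminescence from CellTiter-Glo, read after a 30 min room-temperature incubation, gives cell viability of SBE-bla HEK 293T cells treated 5 hr with compounds at 37 C.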

[15] = qHTS assay to identify small molecule agonists of the TGF-beta/Smad signaling pathway (AID 1346859; active means well fitted activation curve with a large enough effect in the signal ratio in the repeat runs, not every such curve was filed as active; the % refers to the signal ratio; further: series mostly up to about 77 µM)
Summary of the method: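 Reporter line: HEK 293T with stably integrated SBE-controlled beta-lactamase. Compound exposure lasts 5 hr at 37 C and 5% CO2; substrate loading follows for 2 hr at room temperature, with emission read at 460 and 530 nm.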

[16] = qHTS assay to identify small molecule antagonists of the sonic hedgehog signaling (Shh) pathway (AID 1259369; calls by dose curve; further: nearly all actives have a fitted effect of over 45% in size)
Summary of the method: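 Antagonist mode: compound added to 3T3 Gli1-Luc cells followed by conditioned-medium stimulation, 24 h at 37 C, 5% CO2. Inhibition taken as loss of Gli1-driven luciferase luminescence.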

[17] = molecular target: Estrogen receptor beta (Homo sapiens) (UniProt Q92731); test: qHTS assay to identify small molecule agonists of the estrogen receptor beta (ER-beta) signaling pathway (AID 1259377; active means well fitted activation curve with a large enough effect in the signal ratio in the repeat runs, not every such curve was filed as active; the % refers to the signal ratio)
Chain of Estrogen receptor beta (Homo sapiens) (Q92731 whole entry, looked up, the tested form may be a part): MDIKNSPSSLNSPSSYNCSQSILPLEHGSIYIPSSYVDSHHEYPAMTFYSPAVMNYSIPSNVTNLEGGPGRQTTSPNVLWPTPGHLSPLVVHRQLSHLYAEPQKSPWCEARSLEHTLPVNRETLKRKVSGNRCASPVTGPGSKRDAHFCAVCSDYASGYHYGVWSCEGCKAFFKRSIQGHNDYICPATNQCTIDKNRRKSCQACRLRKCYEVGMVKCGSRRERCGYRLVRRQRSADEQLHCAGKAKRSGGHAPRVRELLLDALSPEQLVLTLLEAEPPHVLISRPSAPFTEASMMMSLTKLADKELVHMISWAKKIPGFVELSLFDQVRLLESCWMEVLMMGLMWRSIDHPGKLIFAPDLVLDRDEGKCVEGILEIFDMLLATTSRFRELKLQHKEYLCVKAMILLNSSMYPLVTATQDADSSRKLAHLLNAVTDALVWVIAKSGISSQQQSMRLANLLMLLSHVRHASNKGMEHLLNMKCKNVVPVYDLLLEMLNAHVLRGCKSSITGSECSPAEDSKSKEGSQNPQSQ
Summary of the method: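 Agonist mode cell assay in GripTite HEK293T cells expressing an ER-beta fusion that drives beta-lactamase from an Upstream Activator Sequence; 16 hr compound exposure at 37C, then 2 h LiveBLAzer B/G FRET substrate at room temperature, fluorescence read-out.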

[18] = molecular target: Thyrotropin-releasing hormone receptor (Homo sapiens) (UniProt P34981); test: qHTS assay to identify small molecule antagonists of the thyrotropin-releasing hormone receptor (TRHR) signaling pathway (AID 1346877; active means well fitted inhibition curve with a large enough effect in the repeat runs, not every such curve was filed as active; further: series mostly up to about 51 µM)
Chain of Thyrotropin-releasing hormone receptor (Homo sapiens) (P34981 whole entry, looked up): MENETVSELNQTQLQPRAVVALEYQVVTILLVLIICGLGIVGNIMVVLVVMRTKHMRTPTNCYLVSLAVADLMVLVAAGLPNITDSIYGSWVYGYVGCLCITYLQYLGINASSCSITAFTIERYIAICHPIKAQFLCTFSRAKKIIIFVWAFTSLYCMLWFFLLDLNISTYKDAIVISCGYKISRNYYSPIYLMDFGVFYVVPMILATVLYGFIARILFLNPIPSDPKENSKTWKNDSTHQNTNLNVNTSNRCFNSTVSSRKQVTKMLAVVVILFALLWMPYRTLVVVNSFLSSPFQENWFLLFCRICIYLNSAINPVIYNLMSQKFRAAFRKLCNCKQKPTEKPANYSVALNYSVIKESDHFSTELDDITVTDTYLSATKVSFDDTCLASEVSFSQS
Summary of the method: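 Antagonist mode: after a 5 min room-temperature compound exposure, cells were stimulated with 1 nM (final) TRH. Dye-loaded TRHR-HEK293 cells were used, and calcium-dependent fluorescence was followed for 3 min, with 15-point titrations run in triplicate.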

[19] = molecular target: Androgen receptor (Homo sapiens) (UniProt P10275); test: qHTS assay to identify small molecule agonists of the androgen receptor (AR) signaling pathway in the presence of an antagonist (AID 1259381; calls by dose curve; further: nearly all actives have a fitted effect of over 15% in size)
Chain of Androgen receptor (Homo sapiens) (P10275 whole entry, looked up): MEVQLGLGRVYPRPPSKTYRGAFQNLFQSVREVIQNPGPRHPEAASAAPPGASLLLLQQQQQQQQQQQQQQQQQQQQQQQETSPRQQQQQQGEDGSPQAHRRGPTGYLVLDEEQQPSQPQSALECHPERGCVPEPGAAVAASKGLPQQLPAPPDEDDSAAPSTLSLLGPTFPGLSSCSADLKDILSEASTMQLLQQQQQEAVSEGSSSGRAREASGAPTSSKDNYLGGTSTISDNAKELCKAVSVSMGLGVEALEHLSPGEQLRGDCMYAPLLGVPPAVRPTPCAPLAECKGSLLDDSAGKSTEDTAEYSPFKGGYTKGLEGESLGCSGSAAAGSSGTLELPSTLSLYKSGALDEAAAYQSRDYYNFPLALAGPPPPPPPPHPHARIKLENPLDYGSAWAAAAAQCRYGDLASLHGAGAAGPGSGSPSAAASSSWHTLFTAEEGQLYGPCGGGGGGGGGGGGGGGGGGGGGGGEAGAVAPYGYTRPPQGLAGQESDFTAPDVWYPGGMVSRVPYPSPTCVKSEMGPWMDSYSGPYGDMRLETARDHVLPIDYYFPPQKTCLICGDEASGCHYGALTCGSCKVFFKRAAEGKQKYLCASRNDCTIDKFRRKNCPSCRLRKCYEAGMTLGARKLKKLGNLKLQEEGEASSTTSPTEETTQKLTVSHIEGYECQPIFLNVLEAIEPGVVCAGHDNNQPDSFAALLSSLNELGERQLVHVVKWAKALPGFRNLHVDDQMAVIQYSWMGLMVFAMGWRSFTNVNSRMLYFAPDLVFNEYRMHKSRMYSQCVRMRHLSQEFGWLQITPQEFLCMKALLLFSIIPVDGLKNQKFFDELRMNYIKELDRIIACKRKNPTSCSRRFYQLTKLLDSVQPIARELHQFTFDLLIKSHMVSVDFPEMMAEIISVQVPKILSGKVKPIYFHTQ
Summary of the method: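 Agonist-mode confirmation run against 3.0 uM final nilutamide: compounds titrated at 15 concentrations onto MDA-kb2 MMTV-luciferase reporter cells. Luminescence measured with ONE-Glo following 16 hr incubation, 37C, 0% CO2.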

[20] = molecular target: Estrogen receptor beta (Homo sapiens) (UniProt Q92731); test: qHTS assay to identify small molecule antagonists of the estrogen receptor beta (ER-beta) signaling pathway (AID 1259378; active means well fitted inhibition curve with a large enough effect in the signal ratio in the repeat runs, not every such curve was filed as active; the % refers to the signal ratio)
Summary of the method: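 Antagonist mode: compounds added to beta-lactamase reporter HEK293T ER-beta-UAS cells stimulated with E2 (1nM final), 16 hr at 37C. LiveBLAzer B/G FRET substrate, 2 hours room temperature, fluorescence read-out.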

Compound | Potency [1] | Potency [2] | Potency [3] | outcome [4] | Potency [5] | outcome [6] | Potency [7] | Potency [8] | Potency [9] | Potency [10] | Potency [11] | Potency [12] | outcome [13] | outcome [14] | outcome [15] | Potency [16] | outcome [17] | outcome [18] | Potency [19] | Potency [20]
CCN(CC)CCNC(=O)COc1ccc(Cl)cc1 | inactive | inactive | inactive | inactive | inactive | inactive | inactive | inactive | inactive | inactive | inactive | inactive | inactive | inactive | inactive |  |  |  |  | 
C/C(=N\O)[C@@H](C)NCC(C)(C)CN[C@H](C)/C(C)=N/O | inactive | inactive | inactive | inactive |  |  | inactive | inactive | inactive | inactive |  | inactive | inactive |  | inactive |  |  |  |  | 
CCCCNC(=S)NCCCC |  |  | inactive |  | inactive | inactive | inactive | inactive |  |  | 9.69 µM (active) | inactive | inactive | inactive | inactive | inactive | inactive | inactive |  | 
CCN(CC)CCOc1ccc(Cc2ccccc2)cc1 | inactive | inactive |  | inactive | inactive | inactive | 29.8 µM (active) | inactive | inactive | inactive | inactive | inactive | inactive | inactive | inactive |  |  |  |  | 
CCCCC(=O)O[C@]1(C(=O)CO)[C@H](C)C[C@H]2[C@@H]3CCC4=CC(=O)C=C[C@]4(C)[C@@]3(F)[C@@H](O)C[C@@]21C | inactive | inactive | inactive | inactive | inactive | inactive | inactive | inactive |  | inactive | inactive |  | inactive | inactive | inactive |  |  |  |  | 
COC(=O)C(C)O (stereo unspecified) | inactive |  | inactive | inactive | inactive | inactive |  | inactive | inactive | inactive | inactive | inactive | inactive |  | inactive |  |  | inactive | inactive | 
OCc1c2ccccc2cc2ccccc12 | inactive | inactive |  | inactive | inactive | inactive |  | inactive | inactive | 54.6 µM (active) | inactive | inactive | inactive | inactive | inactive |  |  | inactive |  | inactive
NC/C=C/C(=O)O | inactive | inactive | inactive | inactive |  | inactive |  | inactive |  | inactive | inactive | inactive | inactive | inactive | inactive |  |  | inactive |  | 
CC(C)(CO)[C@@H](O)C(=O)NCCC(=O)O | inactive | inactive | inactive | inactive | inactive | inactive | inactive | inactive | inactive |  |  |  | inactive | inactive | inactive |  |  | inactive |  | 
